SMILES strings stand for the structures. Out of some 1,100 compounds screened, about 340 (31%) were called active. Not shown: some 40% with an inconclusive outcome. Calls follow the shape of the dose curve; as a rule, active = well fitted inhibition curve with a large enough effect; inconclusive = small, poorly fitted or top-dose-only effect; inactive = flat fitted curve, though single readings scatter. Only a sample is shown.
% is scaled to controls: 0 for no effect and ±100 for the full control effect; potency is read from the fitted curve at half-maximal effect.

Phosphatidylinositol 5-phosphate 4-kinase type-2 alpha (Homo sapiens), sequence (P48426 whole entry, looked up): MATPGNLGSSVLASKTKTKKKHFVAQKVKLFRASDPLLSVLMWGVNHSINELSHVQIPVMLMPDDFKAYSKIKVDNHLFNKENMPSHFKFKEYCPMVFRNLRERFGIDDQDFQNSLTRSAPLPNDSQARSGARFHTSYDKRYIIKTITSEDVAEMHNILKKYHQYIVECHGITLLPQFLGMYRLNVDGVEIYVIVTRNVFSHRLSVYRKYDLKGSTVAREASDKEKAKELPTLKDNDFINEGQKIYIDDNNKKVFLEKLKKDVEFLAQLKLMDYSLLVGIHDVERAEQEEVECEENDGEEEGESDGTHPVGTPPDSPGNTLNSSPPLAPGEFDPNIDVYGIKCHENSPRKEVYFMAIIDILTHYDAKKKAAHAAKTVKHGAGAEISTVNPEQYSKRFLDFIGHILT

For this assay, the target named is Phosphatidylinositol 5-phosphate 4-kinase type-2 alpha (Homo sapiens) (UniProt P48426). Put plainly: qHTS for Inhibitors of PI5P4K: Confirmation in Primary Assay. Also: nearly all actives have a fitted effect of over 65% in size. To be noted: PI5P4Kalpha enzyme, ADP-Glo luminescence, 60 min; series mostly up to 76.9 µM; activity change, negative = inhibition: at the top concentration. The procedure, abridged:
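ADP-Glo luminescence end-point quantified ADP produced by PI5P4Kα after 60 min at room temperature with 5 microM ATP. Buffer: HEPES pH 7.4, EGTA, 0.1% CHAPS, 5% DMSO final; compounds added before ATP.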
With `CCOC(=O)[C@]12CCCC=C1N(Cc1ccccc1)C(=O)[C@H](CC(=O)NCCCOC)C2`, the “activity change, negative = inhibition” value is -0.167% (inactive).

On to `O=C(Nc1cccc(Cl)c1)N1CCCC1`, for which the “activity change, negative = inhibition” value is -2.89% (inactive).

With `O=c1[nH]c(N2CCOCC2)cc2ccccc12`, the “activity change, negative = inhibition” value was 1.03% (inactive).

Take `COc1ccc(C2=CC3=C(Br)C(=O)C(C)(OC(=O)c4cccs4)C(=O)C3=CO2)cc1` (configuration not stated): the Potency is 22.4 µM (active).

On to `C[C@H]1CN=C(Nc2ccccc2)N1CCCC1CCCCC1`, for which the “activity change, negative = inhibition” value is -0.725% (inactive).

For the compound `O=S(=O)(Nc1ccc2cn[nH]c2c1)c1ccccc1`, the “activity change, negative = inhibition” value was 0.969% (inactive).

For the compound `O=C1Nc2ccc(C(=O)c3ccco3)cc2/C1=C/c1cc(Cl)c(O)c(Cl)c1`, the Potency was 0.207 µM (active).

As for `Cc1cc(C(=O)OCC(=O)Nc2c(F)cccc2F)c(C)n1-c1ccccc1`, the “activity change, negative = inhibition” value is 0.578% (inactive).

As to `Cc1cc(-c2nc3c4c5c(sc4[nH]c(=O)n3n2)CCC5)c(C)o1`, the Potency is 15.8 µM (active).

For `Cc1ccc(CSCC(=O)N2CCOCC2)cc1`, the “activity change, negative = inhibition” value is 6.55% (inactive).

For the compound `CCCCC(=O)N(Cc1ccc2c(c1)OCO2)Cc1nc2ccccc2c(=O)[nH]1`, the “activity change, negative = inhibition” value was -1.7% (inactive).

On to `O=C(Nc1ccc(-c2nc3ncccc3o2)cc1)c1ccco1`, for which the “activity change, negative = inhibition” value was -14.4% (inactive).

With `c1cc2c(cc1C1=NNC(=NC3CC3)SC1)OCCO2`, the Potency is 28.2 µM (active).

For `O=C(COc1ccc2ccccc2c1)Nc1cccc(C(=O)Nc2ccccc2C(=O)O)c1`, the Potency is 20 µM (active).

Take `COc1ccc(CCNC(=O)CNCC(c2ccccc2)N(C)C)cc1OC` (configuration not stated): the “activity change, negative = inhibition” value was -0.661% (inactive).

Regarding `O=C(CSc1ncnc2sc3c(c12)CCC3)N1CCOCC1`, the “activity change, negative = inhibition” value is -28.5% (inactive).

In the case of `O=c1c2ccccc2cnn1-c1nc2ccccc2[nH]1`, the Potency was 25.1 µM (active).

Turning to `CCCNC(=O)C1(C)CCCN(C(=O)c2cc(C)nn2C(C)(C)C)C1` (configuration not stated), the “activity change, negative = inhibition” value was 0.849% (inactive).

In the case of `COc1ccc2[nH]c(=O)c(CN(Cc3nnnn3Cc3ccco3)C3CCCCC3)cc2c1`, the “activity change, negative = inhibition” value is -6.21% (inactive).

As to `COc1cc(CNc2ccc(N3CCCC3)cc2)cc(Cl)c1OC`, the “activity change, negative = inhibition” value is -18.4% (inactive).

As to `COc1cc(OC)cc(-c2nnc(NC(=O)CCS(=O)(=O)c3ccc(C)cc3)o2)c1`, the “activity change, negative = inhibition” value was -24.4% (inactive).

For the compound `O=C(Nc1cccc(S(=O)(=O)NC2=NCCC2)c1)c1cc(-c2ccco2)nc2ccccc12`, the Potency is 2.51 µM (active).

Take `FC(F)(F)C1=Nc2cccc3cccc(c23)N1`: the Potency was 3.98 µM (active).

As to `c1ccc2c(CCNc3ncnc4nc[nH]c34)c[nH]c2c1`, the Potency was 17.8 µM (active).

For `Clc1ccc2nc(-c3ccco3)c(Cc3ccccc3)n2c1`, the “activity change, negative = inhibition” value is -25.6% (inactive).

`CCCCC1=CC2=CC(=O)C(C)(OC(=O)C3CCCC3)C(=O)C2=CO1` (configuration not stated): the Potency is 15.8 µM (active).

As for `O=C(Oc1ccc2c(c1)OCO2)c1cc2c(s1)CCC2`, the Potency is 2.24 µM (active).

As to `CCc1nnc(NC(=O)c2cc(-c3ccco3)nc3ccccc23)s1`, the Potency is 3.55 µM (active).

For `CC(CNC(=O)c1ccc(Br)o1)NC(=O)c1ccc(Br)o1` (configuration not stated), the “activity change, negative = inhibition” value was -4.83% (inactive).

For the compound `COc1ccc(CNC(=O)CCCn2nc(C)c([N+](=O)[O-])c2C)cc1OC`, the “activity change, negative = inhibition” value was 4.88% (inactive).

For the compound `CC1(C(=O)NS(=O)(=O)C2CC2)CCN(C(=O)c2ccccc2F)C1` (configuration not stated), the “activity change, negative = inhibition” value is -6.44% (inactive).

`O=C(Cn1cc(COc2ccc(Br)cc2[N+](=O)[O-])nn1)c1ccc(O)cc1`: the “activity change, negative = inhibition” value was -24.8% (inactive).

In the case of `OCCNc1nc(Nc2ccc(Cl)c(Cl)c2)nc2ccccc12`, the Potency is 31.6 µM (active).

On to `O=C(Nc1nnc(COc2ccc(Cl)cc2)s1)c1cccs1`, for which the “activity change, negative = inhibition” value was -13.3% (inactive).

Take `COc1ccc2c(c1)C=C(CN1CCN(Cc3ccccc3C)C(CCO)C1)CO2` (configuration not stated): the “activity change, negative = inhibition” value is 1.01% (inactive).

Take `N#CC1=C2SCN(c3ccccc3)CN2C(=O)CC1c1c(Cl)cccc1Cl` (configuration not stated): the Potency is 22.4 µM (active).

Regarding `CNC(=O)c1nc(C)n(-c2ccc(Cl)cc2Cl)n1`, the “activity change, negative = inhibition” value was 2.37% (inactive).

With `O=C(O)c1cccc(NC(=O)c2cn(-c3ccccc3)nc2-c2cc3ccccc3o2)c1`, the Potency was 14.1 µM (active).

For the compound `N#CC1=C2SCN(c3ccccc3)CN2C(=O)CC1c1cccs1` (configuration not stated), the Potency was 15.8 µM (active).

Consider `Cc1cc(NS(=O)(=O)c2ccc(NC(=O)COc3ccc(Br)cc3)cc2)nc(C)n1`, for which the “activity change, negative = inhibition” value was 0.161% (inactive).

For the compound `Cc1csc(=O)n1CCC(=O)OCC(=O)Nc1ccc(N2CCOCC2)cc1`, the “activity change, negative = inhibition” value was -1.41% (inactive).

Regarding `S=C(NCc1ccccc1)N1CCc2ccccc2C1`, the “activity change, negative = inhibition” value was 8.97% (inactive).

As for `c1ccc2c(OCCCCN3CCOCC3)cccc2c1`, the “activity change, negative = inhibition” value was -1.13% (inactive).

Turning to `Cc1cc(C)c2c(N)c(C(=O)Nc3c(C)n(C)n(-c4ccccc4)c3=O)sc2n1`, the “activity change, negative = inhibition” value was 2% (inactive).

`O=C(c1cccnc1)N(c1cc2sc(=O)oc2c2ccccc12)S(=O)(=O)c1ccccc1`: the “activity change, negative = inhibition” value was -17.1% (inactive).

`O=C(Nc1nnc(-c2ccncc2)o1)c1ccccc1`: the “activity change, negative = inhibition” value is 1.15% (inactive).

Consider `CCCCc1c(Cc2ccccc2)ncn1CCc1ccccc1OC`, for which the “activity change, negative = inhibition” value was 10.2% (inactive).

As to `CN(C)S(=O)(=O)c1cccc(C(=O)OCC(=O)Nc2sccc2C(N)=O)c1`, the “activity change, negative = inhibition” value was -2.55% (inactive).

For `COC(=O)c1ccccc1NC(=O)CN1CCC(n2nnc3cc(C(F)(F)F)ccc32)CC1`, the “activity change, negative = inhibition” value was -0.603% (inactive).

On to `Cc1oc(-c2ccc(Cl)cc2)cc1-c1nn2c(-c3ccoc3C)nnc2s1`, for which the Potency is 14.1 µM (active).

For `CN(Cc1ccccc1)C(=O)c1csc([C@H]2C[C@H](O)[C@@H](CO)O2)n1`, the “activity change, negative = inhibition” value was -0.235% (inactive).

As to `Cc1ccc(CNC(=O)c2ccc(-n3cccc3)cc2)cc1`, the Potency is 12.6 µM (active).

Regarding `O=C(O)c1ccc(Cl)c(S(=O)(=O)Nc2ccc3[nH]c(=O)[nH]c3c2)c1`, the “activity change, negative = inhibition” value is -19.7% (inactive).

`O=C(NCCCCc1ccccc1)c1cccc(NC(=O)C2CC2)c1`: the “activity change, negative = inhibition” value was -6.66% (inactive).

In the case of `O=c1[nH]c2ccccc2n2c(-c3ccccc3)nnc12`, the Potency was 5.01 µM (active).

For the compound `Cc1cc2nc(NC(=O)C3(C)CCN3C(=O)C(C)C)[nH]c2cc1C` (configuration not stated), the “activity change, negative = inhibition” value was -17.4% (inactive).

For the compound `Cc1ccc(S(=O)(=O)N2[C@@H](c3ccc(C(C)(C)C)cc3)C(C(=O)O)=CC[C@H]2c2ccc(C(C)C)cc2)cc1`, the “activity change, negative = inhibition” value is -29.1% (inactive).

In the case of `O=C(Cn1cnc2c(OCc3ccccc3)ncnc21)NCc1nc2ccccc2[nH]1`, the “activity change, negative = inhibition” value is 0.539% (inactive).

As to `COc1ccc(NC(=O)CSc2sc3c(O)cc(=O)[nH]c3c2C#N)c(OC)c1`, the Potency is 14.1 µM (active).

With `COc1ccc(N2CC(O)=C(c3nc(-c4ccccc4)cs3)C2=N)cc1`, the “activity change, negative = inhibition” value was -4.17% (inactive).

For `COc1ccc2c(c1)c(=O)oc1c(C)c(OCc3cc(C(=O)O)oc3C)ccc12`, the Potency was 17.8 µM (active).

On to `Cc1cccc(C2Nc3ccccc3C(=O)N2c2ccc(F)cc2)n1` (configuration not stated), for which the “activity change, negative = inhibition” value is 10.2% (inactive).

As for `O=C1COc2ccc(S(=O)(=O)NCCc3ccccc3)cc2N1`, the “activity change, negative = inhibition” value was 2.64% (inactive).

Take `Cc1cccc(NC(c2ccc(O)cc2)c2ccc3ccc(C)nc3c2O)n1` (configuration not stated): the Potency is 22.4 µM (active).

For the compound `O=C(CCS(=O)(=O)c1ccc2c(c1)NC(=O)CS2)NCCc1ccc(Cl)cc1`, the “activity change, negative = inhibition” value was -2.61% (inactive).

For the compound `O=C(CSc1nc2c(cnn2-c2cccc(Cl)c2)c(=O)[nH]1)NCC1CCCO1` (configuration not stated), the “activity change, negative = inhibition” value is -21% (inactive).

As for `O=C(Nc1ccc(S(=O)(=O)Nc2nccs2)cc1)c1nn(-c2ccc(F)cc2)ccc1=O`, the Potency was 15.8 µM (active).

For the origin of these results see PubChem BioAssay AID743286 (National Center for Advancing Translational Sciences (NCATS), 2014).
